# Laboratory results taken from the supplement of paper PMC10849652.
# About 7,900 targets were measured; listed, in parts, are those with a hit and a random draw of the rest. About 0.6% of all pairs of compound and target were hits. Unmarked numbers belong to inactive results.
# Columns and labels:
# Assay in all cases: log2 fold change, soluble protein after heating vs DMSO (PISA); higher = thermal stabilisation; K562 cells, 10 uM, 30 min; active = over 0.2 and 3.5 SD of the protein, either way, in both replicates (recomputed)
# [1] = compound: C[C@H](Nc1ncnc2nc[nH]c12)c1cc2cccc(Cl)c2c(=O)n1-c1ccccc1 [duvelisib]
# Procedure, shortened: (§1)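 Soluble protein was quantified by TMTpro 16plex LC-MS/MS after channel sums were equalised. It was obtained as the supernatant after 21,000xg for 90 min from pooled aliquots of K562 cells (2×10^6 cells/mL, 10 μM compound, 30 min) heated for 3 min across 48°C-58°C and extracted in PBS with 0.5% NP-40 at 4°C. Thermal stability values are relative to control samples and come from duplicates. They are given as log2 fold changes.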
# [2] = compound: Cc1cc(Nc2cc(CN3CCOCC3)c3nc(C)c(Cc4ccc(Cl)cc4F)n3n2)n[nH]1 [gandotinib]
# Procedure, shortened: as §1
# [3] = compound: Cc1cc(Nc2cc(N3CCN(C)CC3)nc(Sc3ccc(NC(=O)C4CC4)cc3)n2)n[nH]1 [tozasertib]
# Procedure, shortened: as §1
# [4] = compound: Cc1cc(SCc2sc(-c3ccc(C(F)(F)F)cc3)nc2C)ccc1OCC(=O)O
# Procedure, shortened: as §1
# [5] = compound: Cc1ccc(C(=O)N(CCCN)[C@@H](c2nc3cc(Cl)ccc3c(=O)n2Cc2ccccc2)C(C)C)cc1 [ispinesib]
# Procedure, shortened: as §1
# [6] = compound: Cc1cccc(CC(=O)N2CCc3c2ccc(-c2cn(C)c4ncnc(N)c24)c3F)n1
# Procedure, shortened: as §1
# [7] = compound: Cc1nc(Nc2ncc(C(=O)Nc3c(C)cccc3Cl)s2)cc(N2CCN(CCO)CC2)n1 [dasatinib]
# Procedure, shortened: as §1
# [8] = compound: Cn1cc(-c2ccc3nnc(C(F)(F)c4ccc5ncccc5c4)n3n2)cn1
# Procedure, shortened: as §1
# [9] = compound: CS(=O)(=O)c1ccc(-c2cnc(N)c(C(=O)Nc3ccccc3)n2)cc1
# Procedure, shortened: as §1
# [10] = compound: C[C@@H]1COCCN1C2=NC(=NC(=C2)C3(CC3)S(=O)(=O)C)C4=C5C=CNC5=CC=C4
# Procedure, shortened: as §1
# [11] = compound: Cc1ccc(NC(=O)c2ccc(CN3CC[C@H](N(C)C)C3)c(C(F)(F)F)c2)cc1Nc1nccc(-c2cncnc2)n1 [bafetinib]
# Procedure, shortened: as §1
# [12] = compound: Cc1cn(-c2cc(NC(=O)c3ccc(C)c(Nc4nccc(-c5cccnc5)n4)c3)cc(C(F)(F)F)c2)cn1 [nilotinib]
# Procedure, shortened: as §1
# [13] = compound: Cc1nc(Nc2n[nH]c3c2CN(C(=O)N[C@H](CN(C)C)c2ccccc2)C3(C)C)c2sccc2n1
# Procedure, shortened: as §1
# [14] = compound: Cc1ncc(-c2ccnc(Nc3ccc(S(C)(=O)=O)cc3)n2)n1C(C)C
# Procedure, shortened: as §1
# [15] = compound: Cn1cncc1[C@@](N)(c1ccc(Cl)cc1)c1ccc2c(c1)c(-c1cccc(Cl)c1)cc(=O)n2C [tipifarnib]
# Procedure, shortened: as §1
# [16] = compound: FC(F)(F)c1ccc(/C=C/c2nc(COc3ccc(CCCCn4ccnn4)cc3)co2)cc1 [mubritinib]
# Procedure, shortened: as §1
# [17] = compound: C[C@@H](Oc1cc(-c2cnn(C3CCNCC3)c2)cnc1N)c1c(Cl)ccc(F)c1Cl [crizotinib]
# Procedure, shortened: as §1
# [18] = compound: Cc1ccc(-n2nc(C(C)(C)C)cc2NC(=O)Nc2ccc(OCCN3CCOCC3)c3ccccc23)cc1 [doramapimod]
# Procedure, shortened: as §1
# [19] = compound: C[C@H](C1=CC=C(C=C1)C(=O)NC2=C3C=CNC3=NC=C2)N
# Procedure, shortened: as §1
# [20] = compound: Cn1cc(-c2ccc3c(c2)CCN3C(=O)Cc2cccc(C(F)(F)F)c2)c2c(N)ncnc21
# Procedure, shortened: as §1
# Sequence of UniProt Q7L099 (Q7L099 whole entry, looked up): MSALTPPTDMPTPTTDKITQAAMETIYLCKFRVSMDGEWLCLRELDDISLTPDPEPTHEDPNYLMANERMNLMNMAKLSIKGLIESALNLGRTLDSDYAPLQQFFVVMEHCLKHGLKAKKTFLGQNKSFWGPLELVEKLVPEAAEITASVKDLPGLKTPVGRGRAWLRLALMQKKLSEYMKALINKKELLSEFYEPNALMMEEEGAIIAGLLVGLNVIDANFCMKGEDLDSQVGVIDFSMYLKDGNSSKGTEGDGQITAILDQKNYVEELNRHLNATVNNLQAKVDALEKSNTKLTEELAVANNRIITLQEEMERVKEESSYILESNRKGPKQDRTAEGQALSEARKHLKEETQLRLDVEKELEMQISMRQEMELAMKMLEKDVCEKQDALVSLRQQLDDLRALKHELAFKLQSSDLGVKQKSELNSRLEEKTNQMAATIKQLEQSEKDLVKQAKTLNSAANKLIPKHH
# Sequence of UniProt Q01196 (Q01196 whole entry, looked up): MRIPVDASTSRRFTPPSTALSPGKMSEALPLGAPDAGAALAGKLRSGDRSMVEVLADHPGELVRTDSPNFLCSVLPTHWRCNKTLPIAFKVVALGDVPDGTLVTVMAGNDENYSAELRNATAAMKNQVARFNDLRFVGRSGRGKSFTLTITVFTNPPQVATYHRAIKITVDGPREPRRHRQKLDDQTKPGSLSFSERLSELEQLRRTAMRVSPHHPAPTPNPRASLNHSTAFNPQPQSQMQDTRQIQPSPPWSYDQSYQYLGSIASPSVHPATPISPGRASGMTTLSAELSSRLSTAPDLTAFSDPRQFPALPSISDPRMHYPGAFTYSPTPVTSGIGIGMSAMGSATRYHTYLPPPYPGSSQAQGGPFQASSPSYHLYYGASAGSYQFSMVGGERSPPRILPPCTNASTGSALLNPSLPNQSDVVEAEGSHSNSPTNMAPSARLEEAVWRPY
# Sequence of UniProt P78332 (P78332 whole entry, looked up): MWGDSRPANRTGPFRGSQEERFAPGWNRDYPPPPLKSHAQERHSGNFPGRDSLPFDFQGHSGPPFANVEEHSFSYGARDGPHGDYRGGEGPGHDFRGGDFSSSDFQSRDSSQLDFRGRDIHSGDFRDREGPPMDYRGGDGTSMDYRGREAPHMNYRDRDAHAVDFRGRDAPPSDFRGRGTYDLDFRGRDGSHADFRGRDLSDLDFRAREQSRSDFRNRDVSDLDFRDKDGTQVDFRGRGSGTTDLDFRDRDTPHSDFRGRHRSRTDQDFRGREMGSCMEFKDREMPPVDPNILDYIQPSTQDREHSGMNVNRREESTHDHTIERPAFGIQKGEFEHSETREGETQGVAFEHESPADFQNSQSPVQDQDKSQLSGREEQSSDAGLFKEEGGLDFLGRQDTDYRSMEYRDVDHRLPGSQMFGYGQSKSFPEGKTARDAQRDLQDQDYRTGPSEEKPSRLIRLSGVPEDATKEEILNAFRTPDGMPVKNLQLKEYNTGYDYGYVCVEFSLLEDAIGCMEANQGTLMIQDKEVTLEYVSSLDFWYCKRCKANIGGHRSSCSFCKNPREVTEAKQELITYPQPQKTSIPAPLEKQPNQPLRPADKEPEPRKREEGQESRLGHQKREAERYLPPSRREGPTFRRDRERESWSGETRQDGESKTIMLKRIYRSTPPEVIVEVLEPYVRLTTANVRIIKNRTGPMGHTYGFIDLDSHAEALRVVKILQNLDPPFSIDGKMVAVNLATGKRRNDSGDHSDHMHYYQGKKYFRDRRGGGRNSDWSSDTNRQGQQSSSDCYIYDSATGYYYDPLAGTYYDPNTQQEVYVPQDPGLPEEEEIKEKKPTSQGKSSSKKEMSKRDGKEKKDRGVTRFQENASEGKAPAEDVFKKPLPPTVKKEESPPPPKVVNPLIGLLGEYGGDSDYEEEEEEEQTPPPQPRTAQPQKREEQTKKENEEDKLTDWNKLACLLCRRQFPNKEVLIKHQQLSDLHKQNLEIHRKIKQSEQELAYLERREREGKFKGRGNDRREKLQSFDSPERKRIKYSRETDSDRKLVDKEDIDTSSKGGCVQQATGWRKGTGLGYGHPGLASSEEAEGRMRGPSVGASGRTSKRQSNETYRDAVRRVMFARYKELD
# Sequence of UniProt P60602 (P60602 whole entry, looked up): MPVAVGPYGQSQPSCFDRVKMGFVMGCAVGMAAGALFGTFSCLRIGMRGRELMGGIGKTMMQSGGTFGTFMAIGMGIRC
# Sequence of UniProt Q02383 (Q02383 whole entry, looked up): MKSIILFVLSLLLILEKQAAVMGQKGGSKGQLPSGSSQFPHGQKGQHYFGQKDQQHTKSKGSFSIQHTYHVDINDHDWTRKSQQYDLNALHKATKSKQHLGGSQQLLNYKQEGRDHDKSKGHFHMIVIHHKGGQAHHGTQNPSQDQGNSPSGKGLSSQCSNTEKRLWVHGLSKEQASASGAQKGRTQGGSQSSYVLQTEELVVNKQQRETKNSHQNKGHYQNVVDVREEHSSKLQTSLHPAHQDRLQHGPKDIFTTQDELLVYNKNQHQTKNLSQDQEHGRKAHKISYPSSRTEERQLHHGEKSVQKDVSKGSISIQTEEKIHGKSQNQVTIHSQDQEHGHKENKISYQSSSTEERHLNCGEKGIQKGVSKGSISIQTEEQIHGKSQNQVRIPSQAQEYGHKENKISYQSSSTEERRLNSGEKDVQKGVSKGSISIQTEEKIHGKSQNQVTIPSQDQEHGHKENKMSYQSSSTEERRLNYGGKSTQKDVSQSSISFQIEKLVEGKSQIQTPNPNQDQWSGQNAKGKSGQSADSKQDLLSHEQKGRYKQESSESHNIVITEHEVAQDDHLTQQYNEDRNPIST
# Sequence of UniProt O15127 (O15127 whole entry, looked up): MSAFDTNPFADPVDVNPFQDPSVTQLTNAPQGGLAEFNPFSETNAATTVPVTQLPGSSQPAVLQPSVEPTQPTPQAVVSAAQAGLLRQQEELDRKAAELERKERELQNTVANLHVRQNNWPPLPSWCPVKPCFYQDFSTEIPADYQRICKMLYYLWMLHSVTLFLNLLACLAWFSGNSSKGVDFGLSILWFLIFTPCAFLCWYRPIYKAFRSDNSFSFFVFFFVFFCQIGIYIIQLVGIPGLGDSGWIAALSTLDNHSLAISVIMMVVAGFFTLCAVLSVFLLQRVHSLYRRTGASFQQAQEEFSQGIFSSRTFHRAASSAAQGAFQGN
# Sequence of UniProt Q9BY78 (Q9BY78 whole entry, looked up): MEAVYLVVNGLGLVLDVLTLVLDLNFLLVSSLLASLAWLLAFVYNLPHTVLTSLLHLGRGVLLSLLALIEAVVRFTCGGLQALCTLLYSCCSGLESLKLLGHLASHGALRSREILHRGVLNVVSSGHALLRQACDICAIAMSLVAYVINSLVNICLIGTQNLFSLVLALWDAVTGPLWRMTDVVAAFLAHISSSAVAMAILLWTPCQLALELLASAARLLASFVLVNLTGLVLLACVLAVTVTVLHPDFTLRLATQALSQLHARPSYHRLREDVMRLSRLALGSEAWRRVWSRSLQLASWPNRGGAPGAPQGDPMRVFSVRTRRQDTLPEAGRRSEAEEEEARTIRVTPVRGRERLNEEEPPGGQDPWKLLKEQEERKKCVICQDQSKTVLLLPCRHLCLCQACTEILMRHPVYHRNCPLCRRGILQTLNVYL
# Sequence of UniProt Q9Y3L5 (Q9Y3L5 whole entry, looked up): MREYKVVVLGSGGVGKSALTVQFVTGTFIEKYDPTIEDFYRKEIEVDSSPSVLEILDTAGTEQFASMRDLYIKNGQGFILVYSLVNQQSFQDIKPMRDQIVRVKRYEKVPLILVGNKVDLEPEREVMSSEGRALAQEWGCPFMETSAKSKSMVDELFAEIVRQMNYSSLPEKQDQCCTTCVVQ
# Sequence of UniProt O75056 (O75056 whole entry, looked up): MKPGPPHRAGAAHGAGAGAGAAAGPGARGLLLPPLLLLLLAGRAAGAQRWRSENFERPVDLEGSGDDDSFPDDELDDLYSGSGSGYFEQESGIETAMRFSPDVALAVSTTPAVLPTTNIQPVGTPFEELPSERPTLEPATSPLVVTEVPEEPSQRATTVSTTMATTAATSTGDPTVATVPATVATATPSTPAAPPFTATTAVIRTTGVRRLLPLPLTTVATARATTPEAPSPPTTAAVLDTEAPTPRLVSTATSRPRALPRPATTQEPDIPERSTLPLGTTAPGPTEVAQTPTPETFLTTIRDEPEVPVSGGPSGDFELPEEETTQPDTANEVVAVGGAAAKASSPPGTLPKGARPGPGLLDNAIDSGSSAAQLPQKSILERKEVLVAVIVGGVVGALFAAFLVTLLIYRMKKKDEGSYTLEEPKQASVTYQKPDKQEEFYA
# Sequence of UniProt P43003 (P43003 whole entry, looked up): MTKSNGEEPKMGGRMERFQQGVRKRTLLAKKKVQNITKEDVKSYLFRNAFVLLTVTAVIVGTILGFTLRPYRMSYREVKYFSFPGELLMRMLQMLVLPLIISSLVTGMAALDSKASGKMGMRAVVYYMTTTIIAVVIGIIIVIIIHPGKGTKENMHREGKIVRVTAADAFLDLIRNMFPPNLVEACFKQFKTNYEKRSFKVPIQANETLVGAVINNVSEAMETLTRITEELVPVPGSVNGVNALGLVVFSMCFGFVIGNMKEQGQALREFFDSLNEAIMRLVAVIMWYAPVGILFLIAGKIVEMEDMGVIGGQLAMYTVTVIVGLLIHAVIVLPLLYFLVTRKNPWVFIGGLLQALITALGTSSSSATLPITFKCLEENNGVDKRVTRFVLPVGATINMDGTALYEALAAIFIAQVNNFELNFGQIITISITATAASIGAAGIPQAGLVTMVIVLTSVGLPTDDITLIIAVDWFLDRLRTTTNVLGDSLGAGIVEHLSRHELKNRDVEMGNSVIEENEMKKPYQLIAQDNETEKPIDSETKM
# Sequence of UniProt Q96EU6 (Q96EU6 whole entry, looked up): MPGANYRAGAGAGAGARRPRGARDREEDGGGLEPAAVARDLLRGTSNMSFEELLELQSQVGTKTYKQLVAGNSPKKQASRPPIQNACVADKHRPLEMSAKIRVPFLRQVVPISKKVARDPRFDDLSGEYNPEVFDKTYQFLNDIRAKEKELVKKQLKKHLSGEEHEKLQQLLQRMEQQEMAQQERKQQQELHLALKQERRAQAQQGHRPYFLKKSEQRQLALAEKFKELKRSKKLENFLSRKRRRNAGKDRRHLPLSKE
Target,log2 fold change [1],log2 fold change [2],log2 fold change [3],log2 fold change [4],log2 fold change [5],log2 fold change [6],log2 fold change [7],log2 fold change [8],log2 fold change [9],log2 fold change [10],log2 fold change [11],log2 fold change [12],log2 fold change [13],log2 fold change [14],log2 fold change [15],log2 fold change [16],log2 fold change [17],log2 fold change [18],log2 fold change [19],log2 fold change [20]
RPS3 (UniProt E9PJN9),0.102,-0.017,-0.215,0.148,-0.224,0.076,-0.207,-0.159,,,,,,,,,,,,
SDCBP isoform 2 (UniProt O00560),0.019,0.058,0.045,0.069,-0.185,-0.066,-0.083,-0.085,0.093,-0.108,-0.298,0.108,-0.219,-0.205,0.109,0.033,,,,
SAFB2 (UniProt K7EQU4),,,,,,,,,,0.275,-0.053,0.155,0.162,-0.113,,,-0.244,-0.04,,
SLC1A3 (UniProt P43003),-0.084,-0.042,-0.194,0.201,0.126,0.013,-0.203,-0.009,,0.167,-0.051,0.131,-0.063,-0.077,0.054,0.096,,,-0.039,0.133
ROMO1 (UniProt P60602),0.117,-0.033,-0.003,-0.059,-0.061,-0.022,-0.03,0.063,0.023,0.121,0.056,-0.001,0.027,-0.039,0.062,0.01,,,0.064,0.066
RUFY3 isoform 3 (UniProt Q7L099),-0.073,-0.012,0.002,0.617 (active),-0.048,-0.018,-0.271,0.134,0.017,,,-0.16,0.045,0.052,-0.116,0.043,0.007,-0.057,-0.085,0.024
SIK3 (UniProt H0Y4E8),0.035,0.118,-0.106,-0.056,0.185,-0.122,-0.037,0,-0.144,,,-0.053,-0.179,0.003,0.251,-0.035,0.084,-0.058,0.027,-0.016
SCAMP2 (UniProt O15127),0.009,0.034,0.044,-0.065,-0.073,-0.125,-0.027,0.062,0.019,-0.213,-0.113,0.084,-0.107,0.058,-0.061,0.046,,,-0.544 (active),0.11
RNF26 (UniProt Q9BY78),,0.008,,,-0.829,0.111,,-0.011,,,0.083,,,,,,,,,
RAP2C (UniProt Q9Y3L5),0.06,-0.742 (active),-0.039,-0.108,0.009,0.157,0.018,-0.032,-0.046,0.007,0.115,0.181,0.069,0.019,0.086,0.041,,,-0.144,0.047
RBM6 (UniProt P78332),-0.154,-0.043,-0.094,-0.183,,-0.048,0.025,,0,,,0.062,-0.109,-0.194,0.028,-0.072,0.148,0.032,0.013,-0.052
RNF185 (UniProt Q96GF1),,0.104,-0.112,,-0.024,-0.037,,0.218,,,0.189,-0.027,-0.001,-0.022,0.045,0.057,,,-0.036,0.089
RNF220 isoform 3 (UniProt Q5VTB9),,,,,,,,,,,,,,,-0.282,,,,,
SEPTIN5 (UniProt G3XAH0),-0.032,-0.153,-0.028,-0.036,-0.017,-0.013,-0.049,0.082,-0.042,0.087,-0.038,-0.05,-0.024,-0.008,0.006,-0.011,,,-0.089,-0.05
"RAD50, A0A494C0Y7",0.067,0.021,-0.042,0.054,-0.054,-0.249,0.028,0.016,0.029,,-0.022,,,,0.058,0.167,-0.024,0.034,0.204,-0.012
RRP36 (UniProt Q96EU6),-0.16,0.182,0.031,0.022,0.043,0.054,0.164,-0.016,-0.115,-0.645,0.428,-0.007,0.203,-0.011,0.208,-0.132,,,0.271,-0.319
RICTOR isoform 3 (UniProt Q6R327),-0.027,-0.015,-0.127,-0.072,,0.141,-0.044,,-0.017,-0.146,,-0.102,0.176,-0.023,-0.052,,,,,
RBMY1E (UniProt A6NEQ0),,-0.137,0.113,,-0.148,0.219,,-0.164,,,-0.041,0.009,-0.038,0.026,-0.016,0.192,-0.122,-0.007,-0.12,0.29
SEMG2 (UniProt Q02383),,-0.032,-0.043,,,0.016,,,-0.058,0.096,-0.089,-0.083,0.056,0.003,,-0.044,,,-0.021,0.008
RALGPS2 (UniProt Q86X27),-0.117,0.08,-0.112,0.106,,-0.001,-0.011,,,-0.199,-0.072,,,,,-0.198,-0.237,0.289,0.222,0.043
RUNX1 isoform 8 (UniProt Q01196),-0.045,0.088,,0.178,0.155,-0.224,-0.082,-0.104,0.106,0.089,-0.149,-0.07,-0.281,-0.209,0.001,0.01,-0.066,0.054,,
SDC3 (UniProt O75056),0.11,-0.193,-0.131,-0.19,,0.419,0.073,,-0.047,0.057,,-0.004,0.07,-0.036,,,,,0.151,-0.019
